Source: PubChem BioAssay (NCI)
About 83,000 compounds went through this panel and 20% of them were active in at least one assay; those are over-represented in the sample as a whole.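 Cell lines were cultured in 96-well plates, exposed to a single compound concentration, and assessed for percent growth 48 hours later.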 The source made the active and inactive calls. How the source made its calls: active means growth percent below 10; inactive means the rest.

How the values were obtained:
Experiment in all cases: NCI-60 one-dose screen, 48 h (100 = growth as untreated, 0 = no growth, -100 = all killed)
Conditions in all cases: 10 µM unless noted
SK-MEL-2 melanoma = tested on: SK-MEL-2 melanoma
EKVX NSCLC = tested on: EKVX NSCLC
SN12C renal = tested on: SN12C renal
UO-31 renal = tested on: UO-31 renal
TK-10 renal = tested on: TK-10 renal
ACHN renal = tested on: ACHN renal
A498 renal = tested on: A498 renal
CCRF-CEM leukemia = tested on: CCRF-CEM leukemia
MOLT-4 leukemia = tested on: MOLT-4 leukemia
CAKI-1 renal = tested on: CAKI-1 renal

Measured: growth

O=C(Nc1cnc(C(F)(F)F)cn1)c1cc(Cl)ccc1O
active: SK-MEL-2 melanoma -27.6% | EKVX NSCLC 7.75% | SN12C renal 5.36% | UO-31 renal -5.6% | TK-10 renal 1.77% | ACHN renal 3.85% | A498 renal -53.5% | MOLT-4 leukemia 1.24%
inactive: CCRF-CEM leukemia 14.9%

CC(C)(C)NC(=O)C(OC(=O)C1CCc2cc(F)ccc2O1)c1ccccc1Cl (stereo not given)
inactive: SK-MEL-2 melanoma 102% | EKVX NSCLC 96% | SN12C renal 101% | UO-31 renal 72.4% | TK-10 renal 99% | ACHN renal 99% | A498 renal 90.7% | CCRF-CEM leukemia 92.5% | MOLT-4 leukemia 94.6%

CN1CCN(c2ccc(N3Cc4ccccc4OC4=C3C(=O)c3c(O)ccc(O)c3C4=O)cn2)CC1
active: SK-MEL-2 melanoma -36.8% | EKVX NSCLC -1.22% | SN12C renal -62% | UO-31 renal -99.5% | TK-10 renal -98.7% | ACHN renal -100% | A498 renal -20.7% | CCRF-CEM leukemia -12.7% | MOLT-4 leukemia -17.8%

COC(=O)c1ccc(NC(N)=NCCC(C)(C)c2ccc(C(F)(F)F)cc2)nc1
inactive: SK-MEL-2 melanoma 70.3% | EKVX NSCLC 20.3% | SN12C renal 53.4% | UO-31 renal 34.2% | TK-10 renal 49.6% | ACHN renal 65.2% | A498 renal 51.8% | CCRF-CEM leukemia 34.2%
active: MOLT-4 leukemia 4.23%

CC(=O)c1cccc(Nc2ncnc3ccc(NC(=O)c4ccco4)cc23)c1
inactive: SK-MEL-2 melanoma 98.1% | EKVX NSCLC 84.8% | SN12C renal 87.4% | UO-31 renal 64.8% | TK-10 renal 99.6% | ACHN renal 87.1% | A498 renal 82.4% | CCRF-CEM leukemia 96.5% | MOLT-4 leukemia 77.5%

CCCCn1c(-c2ccc(F)cc2)nc2cc(OC)c(OC)cc2c1=O
active: CCRF-CEM leukemia -46%
inactive: SK-MEL-2 melanoma 176% | EKVX NSCLC 105% | SN12C renal 91.3% | UO-31 renal 82.2% | TK-10 renal 75.1% | ACHN renal 101% | A498 renal 95.7% | MOLT-4 leukemia 51.1%

Cc1[nH]n(C(=O)c2ccncc2)c(=O)c1N=Nc1ccc(O)c(C(=O)O)c1
active: CCRF-CEM leukemia -36.1%
inactive: SK-MEL-2 melanoma 159% | EKVX NSCLC 127% | SN12C renal 93.6% | UO-31 renal 78.9% | TK-10 renal 83.2% | ACHN renal 106% | A498 renal 110%

C=CCn1c(SCC(=O)Nc2ccc(C(=O)/C=C/c3ccc(Cl)cc3)cc2)nnc1-c1ccc(Cl)cc1
inactive: SK-MEL-2 melanoma 100% | EKVX NSCLC 86.6% | SN12C renal 78.8% | UO-31 renal 61.7% | TK-10 renal 90.8% | ACHN renal 101% | A498 renal 83.8% | CCRF-CEM leukemia 96.5% | MOLT-4 leukemia 68.4%

O=C(Nc1ccc2ncnc(Nc3ccc(F)c(Cl)c3)c2c1)c1cccs1
active: ACHN renal 2.83%
inactive: SK-MEL-2 melanoma 90.7% | EKVX NSCLC 44.5% | SN12C renal 45.6% | UO-31 renal 27.8% | TK-10 renal 32.3% | A498 renal 46% | CCRF-CEM leukemia 76.9% | MOLT-4 leukemia 71.9%

CCN(CC)CCC(CNc1ccnc2cc(Cl)ccc12)c1ccc(O)cc1 (stereo not given)
inactive: SK-MEL-2 melanoma 119% | EKVX NSCLC 99.4% | SN12C renal 99.1% | UO-31 renal 77.4% | TK-10 renal 90.2% | ACHN renal 98.5% | A498 renal 37.7% | CCRF-CEM leukemia 46% | MOLT-4 leukemia 48.3%

COc1ccc(Sc2[nH]c(C=O)c3ccccc23)cc1
inactive: SK-MEL-2 melanoma 69% | EKVX NSCLC 33.2% | SN12C renal 89% | UO-31 renal 57.7% | TK-10 renal 34.1% | ACHN renal 87.1% | A498 renal 33.1% | MOLT-4 leukemia 41.9%
active: CCRF-CEM leukemia 0.79%

C=C(C)C1CCC2(C(=O)O)CCC3(C)C(CCC4C5(C)CCC(O)C(C)(C)C5CCC43C)C12 (stereo not given)
active: CAKI-1 renal -5.47% | CCRF-CEM leukemia 3.16%
inactive: SK-MEL-2 melanoma 25.4% | EKVX NSCLC 48.1% | SN12C renal 26.8% | UO-31 renal 21.5% | TK-10 renal 12.8% | ACHN renal 24.2%

O=C(NCCNC(=O)c1cc(S(=O)(=O)NCCc2ccccc2)c(O)c(O)c1O)c1cc(S(=O)(=O)NCCc2ccccc2)c(O)c(O)c1O
inactive: SK-MEL-2 melanoma 63% | EKVX NSCLC 49.9% | SN12C renal 52.3% | UO-31 renal 46.5% | TK-10 renal 96.6% | ACHN renal 68.6% | A498 renal 87.3% | CCRF-CEM leukemia 45% | MOLT-4 leukemia 56.6%

COc1cc(/C=C/C(=O)c2ccc(NC(=O)CSc3nnc(-c4ccc(Cl)cc4)n3-c3ccccc3)cc2)cc(OC)c1OC
inactive: SK-MEL-2 melanoma 81.1% | EKVX NSCLC 75.1% | SN12C renal 74.5% | UO-31 renal 75.6% | TK-10 renal 89.4% | ACHN renal 82.4% | A498 renal 77.5% | CCRF-CEM leukemia 57.8% | MOLT-4 leukemia 40.8%

SCc1ccc(CS)cc1
inactive: SK-MEL-2 melanoma 108% | EKVX NSCLC 104% | SN12C renal 100% | UO-31 renal 85.6% | TK-10 renal 115% | ACHN renal 102% | CCRF-CEM leukemia 98%

NC(N)=N/N=C\c1cccc(OCc2ccccc2)c1
inactive: SK-MEL-2 melanoma 61.4% | EKVX NSCLC 80.7% | SN12C renal 86.6% | UO-31 renal 63.9% | TK-10 renal 78.6% | ACHN renal 87.4% | CCRF-CEM leukemia 82.2% | MOLT-4 leukemia 80.1%

CN(C)c1ccc(/C=C(\C#N)c2nc3ccccc3n2C)cc1
inactive: SK-MEL-2 melanoma 46.6% | EKVX NSCLC 28.3% | SN12C renal 54% | UO-31 renal 46.2% | TK-10 renal 37.7% | ACHN renal 55.3% | CAKI-1 renal 13.7% | CCRF-CEM leukemia 31.2% | MOLT-4 leukemia 29.5%

F
active: SK-MEL-2 melanoma -27.7% [6.87 mM] | EKVX NSCLC -14.8% [6.87 mM] | TK-10 renal 4.45% [6.87 mM] | A498 renal -28.8% [6.87 mM]
inactive: SN12C renal 27% [6.87 mM] | UO-31 renal 12% [6.87 mM] | CAKI-1 renal 28.9% [6.87 mM] | CCRF-CEM leukemia 29.9% [6.87 mM]

NC(N)=N/N=C\c1ccc(OCc2ccccc2)cc1
inactive: SK-MEL-2 melanoma 86.6% | EKVX NSCLC 88.6% | SN12C renal 79.5% | UO-31 renal 64.6% | TK-10 renal 73.4% | ACHN renal 75.7% | CCRF-CEM leukemia 72.3% | MOLT-4 leukemia 73.8%

Fc1ccc(-c2nnc(N3CCOCC3)c3ccccc23)cc1
inactive: SK-MEL-2 melanoma 111% | EKVX NSCLC 69.5% | SN12C renal 95% | UO-31 renal 85.6% | TK-10 renal 138% | ACHN renal 103% | A498 renal 105% | CCRF-CEM leukemia 124% | MOLT-4 leukemia 243%

COc1ccc(-c2nnc(SCC(=O)Nc3ccc(C(=O)/C=C/c4ccc(Cl)cc4)cc3)n2-c2ccccc2)cc1
inactive: SK-MEL-2 melanoma 100% | EKVX NSCLC 102% | SN12C renal 101% | UO-31 renal 73.8% | TK-10 renal 109% | ACHN renal 107% | A498 renal 116% | CCRF-CEM leukemia 86.5% | MOLT-4 leukemia 81.5%

COc1ccc(C2C3CCc4ccccc4C3=NN2C(=O)c2cc(OC)c(OC)c(OC)c2)cc1O (stereo not given)
inactive: SK-MEL-2 melanoma 75.4% | EKVX NSCLC 89.6% | SN12C renal 114% | UO-31 renal 79.9% | TK-10 renal 101% | ACHN renal 98.1% | CAKI-1 renal 101% | CCRF-CEM leukemia 88.9% | MOLT-4 leukemia 90.5%

C#CC[C@@H]1C[C@]2(C)[C@H]3CC[C@@H]4[C@H]5C(C(=C)C)CC[C@]5(C(=O)NCCN(CCN)CCN)CC[C@@]4(C)[C@]3(C)CC[C@H]2C(C)(C)[C@H]1OC(C)=O (stereo not given in full)
inactive: SK-MEL-2 melanoma 112% | EKVX NSCLC 31% | SN12C renal 87.8% | UO-31 renal 74.7% | TK-10 renal 95% | CAKI-1 renal 56.3% | A498 renal 128% | CCRF-CEM leukemia 22.5% | MOLT-4 leukemia 31.1%

Cc1ccc(O)c(Cc2ccccc2)c1
inactive: SK-MEL-2 melanoma 93.8% | EKVX NSCLC 116% | SN12C renal 90.3% | UO-31 renal 84% | TK-10 renal 100% | ACHN renal 100% | A498 renal 99.9% | CCRF-CEM leukemia 103%

CCCCCNCCCCCNc1cc(OC)cc2cccnc12
inactive: SK-MEL-2 melanoma 99% | EKVX NSCLC 101% | SN12C renal 92.7% | UO-31 renal 46% | TK-10 renal 78.7% | ACHN renal 94.3% | A498 renal 75% | CCRF-CEM leukemia 95.2%

C=CCn1c(SCC(=O)Nc2ccc(C(=O)/C=C/c3ccccc3)cc2)nnc1-c1ccc(OC)c(OC)c1
inactive: SK-MEL-2 melanoma 85.2% | EKVX NSCLC 80.7% | SN12C renal 74.7% | UO-31 renal 55.7% | TK-10 renal 87.6% | ACHN renal 86.8% | A498 renal 75% | CCRF-CEM leukemia 83.7% | MOLT-4 leukemia 58.2%

CN(C)c1ccc(N2Cc3ccccc3OC3=C2C(=O)c2c(O)ccc(O)c2C3=O)cn1
active: SK-MEL-2 melanoma -51.5% | EKVX NSCLC -15.8% | SN12C renal -91.7% | UO-31 renal -99.1% | TK-10 renal -93.9% | ACHN renal -100% | A498 renal -61.1% | CCRF-CEM leukemia -8.39% | MOLT-4 leukemia -22.4%

COc1cc(OC)cc(-c2n/c(=C\c3c(O)[nH]c4ccc(Cl)cc34)cc3c2=Nc2ccccc2-3)c1
inactive: SK-MEL-2 melanoma 100% | EKVX NSCLC 91.9% | SN12C renal 93.5% | UO-31 renal 66.4% | TK-10 renal 116% | ACHN renal 81.3% | CAKI-1 renal 82.1% | A498 renal 94.2% | MOLT-4 leukemia 30.5%

O=C(O)c1cn(-c2ccccc2)nc1-c1ccc(O)cc1
inactive: SK-MEL-2 melanoma 103% | EKVX NSCLC 95.7% | SN12C renal 98.9% | UO-31 renal 89.4% | TK-10 renal 106% | ACHN renal 99.4% | A498 renal 74.3% | CCRF-CEM leukemia 94%

CC(CN1CCN(C)CC1)CN1c2ccccc2Sc2ccc(C(F)(F)F)cc21 (stereo not given)
inactive: SK-MEL-2 melanoma 70% | EKVX NSCLC 70.4% | SN12C renal 47.2% | TK-10 renal 21% | ACHN renal 38.1% | CAKI-1 renal 37.3% | A498 renal 60.3% | CCRF-CEM leukemia 25.2% | MOLT-4 leukemia 15.9%
